We go through 7 compounds from PubChem BioAssay (Tox21).

Assay [1] can be described thus: qHTS assay to identify small molecule antagonists of the estrogen receptor alpha (ER-alpha) signaling pathway using the BG1 cell line in the presence of 0.1 nM 17-beta-estradiol - cell viability counter screen (AID 1259241). Further: nearly all actives have a fitted effect of over 40% in size. Further: potency means the concentration at half of the fitted maximal effect. A digest of the protocol:
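VM7Luc4E2 cells (endogenous full-length ER-alpha, 4xERE-luciferase), cultured 5 days in charcoal-stripped serum, exposed to compounds with 0.1 nM 17beta-estradiol (final) for 22 hr at 37C. Viability read in same wells as live-cell protease fluorescence after 30 min.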

A short description of assay [2]: qHTS assay to identify small molecule antagonists of the androgen receptor (AR) signaling pathway using the MDA cell line in the presence of 0.5 nM R1881 - cell viability counter screen (AID 1259242). Further: nearly all actives have a fitted effect of over 45% in size. Further: potency means the concentration at half of the fitted maximal effect. A digest of the protocol:
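R1881 at 0.5 nM final stimulated MDA-kb2 cells during 16 hr compound treatment at 37C. Cytotoxicity read: CellTiter-Fluor fluorescence after 30 min.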
On the technique in general: Quantitative high-throughput screening tests each substance at several concentrations.

Assay [3] can be described thus: qHTS assay to identify small molecule phospholipidosis (PLD) inducers (AID 1259344; active means well fitted curve in the direction sought with a large enough effect; an effect the other way counts as inactive or inconclusive). A digest of the protocol: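 HepG2 cells grown on collagen I take up LipidTOX Red while exposed to compound for 24 h; after fixation they are imaged at 20x and pit metrics are extracted.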
Assay [4] is described as follows: qHTS assay to identify small molecule HDAC inhibitors (AID 1259364). Further: potency means the concentration at half of the fitted maximal effect.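 Further: wild-type HCT-116 cells with endogenous class I/II HDAC activity; nearly all actives have a fitted effect of over 45% in size.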 On activity change, negative = inhibition: top concentration of the series differs between compounds. A digest of the protocol:
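Relative class I and II HDAC activity is taken from the luminogenic signal in HCT-116 cells, with compound exposure 2 hr and reagent development 30 min at room temperature.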

The nature of assay [5]: qHTS assay to identify small molecule HDAC inhibitors - cell viability counter screen (AID 1259365). Further: nearly all actives have a fitted effect of over 50% in size. Further: potency means the concentration at half of the fitted maximal effect. On activity change, negative = cytotoxicity: series mostly up to about 92 µM. A digest of the protocol: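 Wild-type HCT-116 cells, 1,500/well, cultured overnight, then compound-treated 2 h at 37 C. Viability measured as ATP luminescence with CellTiter-Glo after 30 min at room temperature.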
The nature of assay [6]: qHTS assay to identify small molecule agonists of the sonic hedgehog signaling (Shh) pathway - cell viability counter screen (AID 1259366). Further: nearly all actives have a fitted effect of over 50% in size. Further: potency means the concentration at half of the fitted maximal effect. A digest of the protocol:
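NIH/3T3-derived Gli1-Luc reporter cells, 2,000 per well, received compound after 4 h and were treated about 23 h at 37C. Viability measured in the same wells by CellTiter-Fluor fluorescence after 1 h.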

Assay [7] in a line: qHTS assay to identify small molecule antagonists of the sonic hedgehog signaling (Shh) pathway - cell viability counter screen (AID 1259367). Further: nearly all actives have a fitted effect of over 55% in size. Further: potency means the concentration at half of the fitted maximal effect. A digest of the protocol:
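After a 4 hr settling period, 3T3 Gli1-Luc cells were treated with DMSO-dissolved chemicals and conditioned medium, kept 24 hr at 37C in 5% CO2, and assayed for viability by CellTiter-Fluor fluorescence following 1 hr reagent incubation.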

A short description of assay [8]: qHTS assay to identify small molecule agonists of the sonic hedgehog signaling (Shh) pathway (AID 1259368; calls by dose curve;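 further: NIH/3T3-derived 3T3Gli1-Luc cells carrying a stable Gli1-driven firefly luciferase reporter; series mostly up to about 92 µM; nearly all actives have a fitted effect of over 15% in size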). In outline:
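Mouse fibroblast (NIH/3T3) reporter cells with stably integrated Gli1-Luc were treated 24 hr with compound; firefly luciferase luminescence served as the read-out.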

A short description of assay [9]: qHTS assay to identify small molecule antagonists of the sonic hedgehog signaling (Shh) pathway (AID 1259369; calls by dose curve; further: nearly all actives have a fitted effect of over 45% in size; further: potency means the concentration at half of the fitted maximal effect). A digest of the protocol:
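Conditioned medium drives Shh signalling in 3T3Gli1-Luc cells; compounds in DMSO co-applied, 24hr at 37 C, then luciferase luminescence.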

The target in assay [10] is Estrogen receptor beta (Homo sapiens) (UniProt Q92731). As to the kind of experiment: qHTS assay to identify small molecule antagonists of the estrogen receptor beta (ER-beta) signaling pathway (AID 1259378; active means well fitted inhibition curve with a large enough effect in the signal ratio in the repeat runs, not every such curve was filed as active; the % refers to the signal ratio). In outline: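 ER-beta-UAS-bla HEK293T (GripTite) cells in 2% charcoal-stripped FBS medium were preincubated 6 hr at 37C, dosed with compound, then stimulated with 1 nM E2 (final) for 16 hr; beta-lactamase reporter read by B/G FRET fluorescence after 2 hr substrate loading.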

A short description of assay [11]: qHTS assay to identify small molecule agonists of the androgen receptor (AR) signaling pathway in the presence of an antagonist - cell viability counter screen (AID 1259379).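 Further: MDA-kb2 human breast cancer cells carrying an MMTV luciferase reporter; series mostly up to about 92 µM; nearly all actives have a fitted effect of over 25% in size.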 A digest of the protocol:
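A CellTiter-Fluor read-out measured viability of MDA-kb2 reporter cells (MMTV promoter with AR and GR response elements). Treatment: nilutamide 3.0uM final with compounds at 15 concentrations, 16 hr, 37C, 0% CO2.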

The nature of assay [12]: qHTS assay to identify small molecule agonists of the estrogen receptor beta (ER-beta) signaling pathway - cell viability counter screen (AID 1259380). Further: nearly all actives have a fitted effect of over 30% in size. Further: potency means the concentration at half of the fitted maximal effect. In outline: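 Cells used were ER-beta-UAS-bla HEK293T in medium with 2% charcoal-stripped FBS. They were treated for 16 hr at 37C. Viability came from CellTiter-Glo luminescence.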
A short description of assay [13]: qHTS assay to identify small molecule antagonists of the estrogen receptor beta (ER-beta) signaling pathway - cell viability counter screen (AID 1259382). Further: series mostly up to about 92 µM; nearly all actives have a fitted effect of over 55% in size. A digest of the protocol:
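Agonist-stimulated (1nM E2) ER-beta-UAS-bla HEK293T cells are incubated with library compounds for 16 hr at 37C. Cell viability is then assessed in the reporter-assay wells by adding CellTiter-Glo and reading luminescence after 30 min.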

Assay [14] in a line: qHTS assay to identify small molecule agonists or antagonists of the thyroid stimulating hormone receptor (TSHR) signaling pathway - wild type cell line counter screen (AID 1259384; calls by dose curve). A digest of the protocol: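 Wild-type HEK293 cells were plated 18 h at 37 C/5% CO2, pin-dosed with compound plus Ro20-1724 medium, held 30 min at room temperature, then given cAMP-d2 and anti-cAMP-cryptate; fluorescence was read after 1 h. Fifteen concentrations, triplicate.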

The target of assay [15] is Thyrotropin receptor (Homo sapiens) (UniProt P16473). Description: qHTS assay to identify small molecule antagonists of the thyroid stimulating hormone receptor (TSHR) signaling pathway (AID 1259385; calls by dose curve; further: nearly all actives have a fitted effect of over 20% in size). A digest of the protocol:
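TSHR-HEK293 cells were plated and held 18 h at 37C/5% CO2, then given compound plus Ro20-1724 and stimulated with TSH at 1.5 ng/mL final. After 30 min at room temperature, cAMP was detected with cAMP-d2/anti-cAMP-cryptate (1 h) by fluorescence.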

Assay [16] has as its target Estrogen receptor beta (Homo sapiens) (UniProt Q92731). As to the kind of experiment: qHTS assay to identify small molecule agonists of the estrogen receptor beta (ER-beta) signaling pathway (AID 1259377; active means well fitted activation curve with a large enough effect in the signal ratio in the repeat runs, not every such curve was filed as active; the % refers to the signal ratio). In outline: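 ER-beta-UAS-bla HEK293T cells in medium with 2% charcoal-stripped FBS were exposed to compounds for 16 h at 37C. Beta-lactamase reporter activity was read as fluorescence after 2 h with LiveBLAzer B/G FRET substrate at room temperature.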

Structures are written as SMILES. “And” between values parts separate entries of the source, which are not always exact repeats. Equal values may be shown once. Unmarked numbers belong to inactive results. Inconclusive results are not listed. The source made the active and inactive calls. Unless noted, the call rests on the fitted dose curve; in most records, active means well fitted curve in the direction sought with a large enough effect in the repeat runs; inconclusive means weak or mixed curves; inactive means no such curve, though single readings can be large; an effect the other way counts as inactive or inconclusive.
On the % scale 0 is the no-effect control and ±100 the full control effect.

Thyrotropin receptor (Homo sapiens), sequence (P16473 whole entry, looked up): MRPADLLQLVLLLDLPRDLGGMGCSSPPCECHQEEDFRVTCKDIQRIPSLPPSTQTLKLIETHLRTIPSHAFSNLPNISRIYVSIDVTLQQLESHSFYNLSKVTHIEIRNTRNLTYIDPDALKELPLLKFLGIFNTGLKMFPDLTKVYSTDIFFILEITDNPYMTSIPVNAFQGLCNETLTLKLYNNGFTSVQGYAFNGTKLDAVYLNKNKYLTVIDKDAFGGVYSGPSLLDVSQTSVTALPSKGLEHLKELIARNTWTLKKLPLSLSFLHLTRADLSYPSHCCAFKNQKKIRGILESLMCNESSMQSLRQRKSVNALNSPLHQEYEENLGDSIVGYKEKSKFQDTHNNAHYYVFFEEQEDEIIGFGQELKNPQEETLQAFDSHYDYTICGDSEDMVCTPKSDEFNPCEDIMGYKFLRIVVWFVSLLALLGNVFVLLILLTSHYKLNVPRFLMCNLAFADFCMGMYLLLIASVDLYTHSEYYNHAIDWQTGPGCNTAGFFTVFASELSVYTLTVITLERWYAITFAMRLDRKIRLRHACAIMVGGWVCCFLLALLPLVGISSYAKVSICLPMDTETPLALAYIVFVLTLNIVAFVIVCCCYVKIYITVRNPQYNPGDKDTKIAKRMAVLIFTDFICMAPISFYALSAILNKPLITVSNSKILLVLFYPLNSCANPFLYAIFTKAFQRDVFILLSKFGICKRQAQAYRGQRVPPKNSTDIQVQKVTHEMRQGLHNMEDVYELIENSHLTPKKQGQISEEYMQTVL
Estrogen receptor beta (Homo sapiens), sequence (Q92731 whole entry, looked up): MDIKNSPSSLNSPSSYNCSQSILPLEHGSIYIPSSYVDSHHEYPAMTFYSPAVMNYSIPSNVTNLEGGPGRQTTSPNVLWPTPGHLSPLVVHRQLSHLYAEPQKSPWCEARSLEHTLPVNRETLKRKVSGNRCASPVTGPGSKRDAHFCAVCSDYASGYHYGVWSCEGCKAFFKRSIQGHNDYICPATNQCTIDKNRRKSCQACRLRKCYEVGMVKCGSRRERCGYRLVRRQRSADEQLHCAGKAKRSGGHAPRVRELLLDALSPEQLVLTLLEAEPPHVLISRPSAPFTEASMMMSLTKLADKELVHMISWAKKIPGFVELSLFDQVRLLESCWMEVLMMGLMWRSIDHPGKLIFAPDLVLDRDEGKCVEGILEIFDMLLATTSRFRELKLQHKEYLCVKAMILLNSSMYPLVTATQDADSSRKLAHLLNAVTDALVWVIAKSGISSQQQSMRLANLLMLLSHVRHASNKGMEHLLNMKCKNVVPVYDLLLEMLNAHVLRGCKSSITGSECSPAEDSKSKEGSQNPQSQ

For `C[N+](C)(C)CCOC(=O)C(O)(c1ccccc1)c1ccccc1`, the Potency entry in assay [1], in [2], in assay [4], in assay [5], in [6] and in [7] was “inactive” throughout. The Potency result in assay [8], in assay [9], in [10], in assay [11] and in [12] was “inactive” in each case. Moreover, the compound was called inactive in assay [3].
For the compound `O=C(O)C(Cl)(Cl)Br`, the Potency entry in assay [1], in assay [2], in assay [4], in assay [6], in assay [7] and in [8] was “inactive” throughout. Further, the Potency entry in assay [9], in [11], in assay [12], in assay [13] and in [15] was “inactive” throughout. Also, the outcome in assay [14] was inactive.
Regarding `Cc1ccccc1`, the Potency entry in [1], in assay [2], in assay [4], in assay [5], in [6] and in assay [7] was “inactive” throughout. In addition, the Potency result in assay [9], in [16], in assay [10], in assay [11], in [12] and in assay [13] was “inactive” throughout. Besides, in [15], the Potency entry is “inactive”. Moreover, in assay [14], the compound was classed as inactive.
In the case of `[Cl-].[Cl-].[Hg+2]`, the Potency is 27.2 µM (active) and 21.7 µM (active) in assay [1]; 6.86 µM (active) in assay [2]; 54.2 µM (active) and 34.4 µM (active) in [4]; 68.2 µM (active) in assay [5]; 682 nM (active) and 2.17 µM (active) in [6]; 964 nM (active) and 1.93 µM (active) in assay [7]. The Potency is 34.2 nM (active) and 243 nM (active) in assay [9]; 5.42 µM (active) and 3.86 µM (active) in assay [12]. For the same compound, the compound was called inactive in [3]. Also, the Potency entry in assay [11] is “inactive”.
For the compound `COc1ccccc1N1CCNCC1`, the Potency entry in [1], in assay [2], in assay [4], in assay [5], in assay [6] and in [7] was “inactive” in each case. The Potency result in [8], in assay [9], in [10], in assay [11], in assay [12] and in assay [13] was “inactive” each time. The Potency entry in assay [15] was “inactive”. Also, the result in assay [3] and in [14] was inactive.
For `C[Si](Cn1cncn1)(c1ccc(F)cc1)c1ccc(F)cc1`, the Potency entry in assay [1], in assay [2], in [4], in assay [5], in assay [6] and in assay [7] was “inactive” each time. The Potency result in assay [8], in assay [16], in assay [11], in assay [12], in assay [13] and in assay [15] was “inactive” each time. The Potency in assay [9] is 8.92 µM (active). In addition, in assay [14], the call was inactive.
For `CCCCCCCCCCCCN=C(N)N`, the activity change, negative = cytotoxicity in assay [1] is 2.27% [at 3.27 µM]; in [5], -3.51% [at 3.27 µM]; in [11], -9.57% [at 3.27 µM]; in [13], -18.7% [at 3.27 µM]. Also, the viability change, negative = cytotoxic is -1.29% [at 3.26 µM] in assay [2], 23.3% [at 3.27 µM] in assay [6] and 1.35% [at 3.27 µM] in assay [7]. Further, the activity change, negative = inhibition was 5.66% [at 3.27 µM] in [4] and 0.876% [at 3.27 µM] in [15]. In addition, the activity change in assay [8] is 0.488% [at 3.27 µM, active compounds read high]. Also, in [9], the Potency is 0.671 µM (active). In addition, the cAMP activity change in [14] was 1.76% [at 3.27 µM].
